# Reference: PubChem BioAssay AID1486 (The Scripps Research Institute Molecular Screening Center, 2009)
# About 2,400 (1.1%) of roughly 220,000 compounds were called active. The full list was thinned out, with actives kept by preference. Unmarked numbers belong to inactive results.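 Rule for the calls: active = inhibition above a per-campaign cutoff, the mean inhibition of all tested compounds plus 3 SD (cut at about 27% in these data); inactive = the rest.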
# Assay: growth loss in parental Ba/F3 cells – cell-based, murine pro-B, CellTiter-Glo luminescence, counter-screen for JAK2V617F inhibitor project (AID 1486);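 note: 0% = DMSO wells and 100% = JAK Inhibitor I control wells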
# Conditions: Ba/F3 parental viability, CellTiter-Glo ATP luminescence; at 5.6 µM; hits give high values
row,Compound,inhibition
1,CCn1c(SCC(=O)Nc2sc(C)c(C)c2C#N)nnc1C1CC1,-1.4%
2,O=C(CN1CCCCC1)Nc1ccccc1Cl,5.49%
3,COc1cc(/C=N\Nc2ccc([N+](=O)[O-])cn2)ccc1OCC(=O)O,10.2%
4,COc1ccc(CCNC(=O)CC2SC(=Nc3cc(C)cc(C)c3)NC2=O)cc1OC (stereo not drawn),2.92%
5,CN(C)C(=O)c1cccn(Cc2cccc(C(F)(F)F)c2)c1=O,1.53%
6,C=CCOCCN(C)C1=NS(=O)(=O)c2ccccc21,3.69%
7,CCOc1ccc(-c2nc(N)ncc2-c2ccccc2OC)c(O)c1,-0.51%
8,COC(=O)CNC(=O)c1ccccc1F,3.61%
9,CC(=O)Nc1cccc(OCC(=O)/C=C2\N(C)c3ccccc3C2(C)C)c1,44.2% (active)
10,Brc1ccc2ncnc(NCc3cccnc3)c2c1,-4.51%
11,CCc1[nH]nc(C(=O)N2CCCC(CNS(=O)(=O)c3cccs3)C2)c1C (stereo not drawn),6.5%
12,CCN1/C(=C/c2ccc3ccc(C)cc3[n+]2CC)Sc2ccccc21,87.6% (active)
13,Cc1ccc(NC(=O)Nc2ccccc2)c(Br)c1,5.76%
14,Cc1cc(C(=O)CSc2nc(N)cc(=O)[nH]2)c(C)n1CCc1ccc(Cl)cc1,6.39%
15,O=c1c2ccccc2nc2n1C(CSCc1cccc(C(F)(F)F)c1)CS2 (stereo not drawn),17.3%
16,CCc1ccc(-n2c(SCc3cc(=O)n4cc(Br)ccc4n3)nc3[nH]ncc3c2=O)cc1,3.56%
17,CCOc1ccc(N2C(=O)CC(N(O)c3ccccc3)C2=O)cc1 (stereo not drawn),-1.11%
18,Cc1ccc(C)c(NC(=O)c2ccc(OC(=O)c3ccco3)cc2)c1,5.55%
19,Cc1cc(O)ccc1NC1=CC(=O)CC(C)(C)C1,6.24%
20,O=[N+]([O-])c1cccc(Nc2c3ccccc3nc3ccccc23)c1,2.06%
21,CC(=O)c1sc(NC(=O)c2cccc3ccccc23)nc1C,4.12%
22,Cc1ccc(Nc2c3c(nc4ccccc24)CCC3)cc1,-1.93%
23,CC(O)C(NS(=O)(=O)c1ccc(Cl)cc1)C(=O)OCc1cc([N+](=O)[O-])cc2c1OCOC2 (stereo not drawn),4.65%
24,O=C(O)CCCC(=O)Nc1ccc(Oc2cccc(C(F)(F)F)c2)nc1,-1.72%

row,Compound,inhibition
1,CCOc1ccc(-c2n[nH]c(C)c2-c2ccccn2)c(O)c1,5.9%
2,O=C(NCC1CCCCC1)c1cc(S(=O)(=O)N2CCCCC2)ccc1N1CCOCC1,8.85%
3,Cc1cc(NC(=O)Nc2ccc(Cl)cc2)n(-c2ccccc2)n1,0.47%
4,Cc1cc(C)n(-c2nnc(C)n2NC(=O)c2cccc(Cl)c2)n1,-0.31%
5,Clc1ccc(C[n+]2cc(-c3ccc(Cl)cc3)n3c2CCC3)cc1,58.9% (active)
6,Cc1ccc(S(=O)(=O)N2CCCC2C(=O)OCc2nc3sc(C)c(C)c3c(=O)[nH]2)cc1 (stereo not drawn),3.55%
7,Cc1cc(Cl)ccc1C(=O)C1CCCN(C(=O)CCN2CCCO2)C1 (stereo not drawn),0.61%
8,O=S(=O)(NCc1ccco1)c1cnc(Cl)c(Cl)c1,-2.02%
9,C=CCOC(=O)C1=C(C)NC(SCC(=O)OCC)=C(C#N)C1c1ccc(C)cc1 (stereo not drawn),1.41%
10,Cc1cc2cc(CNC(=O)c3cccs3)ccc2[nH]1,39% (active)
11,COCCCNC(=O)/C=C/c1ccc(OCc2c(F)cccc2Cl)cc1,2.28%
12,Cc1ccc(/C=N/NC(=S)NC2CCCCC2)o1,-7.43%
13,CN(C(=O)COc1ncnc2c1cnn2-c1ccccc1)C1CCCCC1,-1.06%
14,Cc1ccc(-c2nn(-c3cccc(F)c3)cc2CNCCc2ccncc2)o1,43% (active)
15,Cc1csc(CN(C)C(=O)CC2C(=O)NCCN2CC(C)(C)C)n1 (stereo not drawn),9.22%
16,Cc1ccc(NC(=O)OCc2cncs2)cc1,8.02%
17,CCOC(=O)C1=C(CC)OC(N)=C(C#N)C1c1ccc(F)cc1F (stereo not drawn),0.94%
18,COCC(C)n1c(C)cc(C(=O)COc2ccc(C)nc2[N+](=O)[O-])c1C (stereo not drawn),3.84%
19,O=c1cc(O)c(-c2cccc(C(F)(F)F)c2)c(Cl)[nH]1,13.5%
20,COc1ccc(OC)c(Nc2nc(-c3ccc(O)c(O)c3)cs2)c1,7.93%
21,CCCOn1c(-n2nc(C)cc2C)nc2ccccc2c1=O,34% (active)
22,CCOC(=O)N1CCN(C(c2cccnc2)c2ccc3cccnc3c2O)CC1 (stereo not drawn),35.8% (active)
23,COC(=O)Nc1nc2ccc(Sc3ccccc3)cc2[nH]1,76% (active)
24,Brc1ccc(-c2nn[nH]n2)cc1,0.72%
